# Data: ChEMBL document CHEMBL3988442, “University of Dundee, Small-Polar-MMV Screening Library” (2021)
# Hit rate of the full screen: of about 69,000 compounds, about 950 (1.4%) showed an effect of 50% or more. The sample as a whole holds a higher share of strong results than the screen did.
# Tested on: Mycobacterium tuberculosis
# Assay: Cornell M. t heat shock assay; also: in the data most compounds retested in dose-response had high values
# Type: functional, organism-based
# Parameters: dose or concentration left out as unconfirmed
row,SMILES,Percent Effect [%]
1,CN(C)[C@@H]1CN(C(=O)Cc2ccsc2)[C@@H]2CCCO[C@H]12.O=C(O)C(F)(F)F,1.941
2,Cc1ccc2c(c1)C(NCc1nccn1Cc1ccccc1)CCCO2 (centres undefined),102
3,CS(=O)(=O)N[C@@H]1CCO[C@]2(CCN(C(=O)c3cnccn3)C2)C1,9.518
4,O=C(O)C(F)(F)F.c1cn2c(n1)CN(Cc1ccsc1)CC(Cn1cncn1)C2 (centres undefined),-22.01
5,Cn1ccc(C(=O)N2C[C@H]3CCC[C@@]3(COCc3cccnc3)C2)n1.O=C(O)C(F)(F)F,-13.25
6,O=C(c1cscn1)N1CC[C@H]2C[C@H](c3nnc(C4CC4)o3)O[C@@H]2C1,27.2
7,O=C(CC1CC1)N1CCn2cc(Cn3cccn3)nc2C1.O=C(O)C(F)(F)F,-0.6568
8,O=C1CCNc2ncc(-c3ccc(Cl)cc3)cc2CN1C1CC1,53.07
9,Cc1nc(CN(C)C2CCN(Cc3nc4ccccc4n3C)C2)no1 (centres undefined),69.83
10,O=C1N(Cc2ccccc2F)CCCC12CCN(C1CCSCC1)C2 (centres undefined),35.05
11,Cn1cnc2c1CCN(Cc1csc(-c3ccsc3)n1)C2,121.8
12,Cl.O=C1CC2(CCNCC2)C(=O)N1c1cccc(F)c1,-6.229
13,O=C(O)C(F)(F)F.O=C(c1ccc(F)cc1)N1CCC2(CCCN2CC2CC2)CC1,-17.36
14,COc1cc(C(=O)Nc2nc(C)no2)ccc1C,106.9
15,c1cncc(-c2ccc3c(c2)CCC32CCNCC2)c1,88.51
16,Cl.O=C(Cn1c(-c2ccco2)cc2cccnc21)N1CCCC1,2.747
17,Cc1ccc(N2N=C(C(=O)O)S(=O)(=O)c3cccnc32)cc1,-6.267
18,Cc1csc(CN(C)C2CCN(c3sccc3C#N)C2=O)n1 (centres undefined),-26.99
19,CN1CCN(c2nc(-c3cnn(C)c3)cs2)CC1,-2.615
20,CCc1cc(NCCNc2cccnc2)n2nccc2n1,0.7035
21,CN(C)C(=O)[C@@H]1C[C@@H]2CCN(C3CCOCC3)C[C@H]2O1.O=C(O)C(F)(F)F,-21.42
22,Cl.c1cnc2c(c1)cc([C@@H]1CCCO1)n2CCN1CCCCC1,-17.62
23,CC(C)N(C)Cc1cn2c(n1)CN(C(=O)Cc1ccccc1)CC2.O=C(O)C(F)(F)F,-8.481
24,Cc1cccnc1NC(=O)C1(n2cnnn2)CCCCC1,10.66
25,COCC1CN(Cc2cnn(C)c2)Cc2nn(C)cc21.O=C(O)C(F)(F)F (centres undefined),-8.537

row,SMILES,Percent Effect [%]
1,CN(C)c1ccc(CNCc2cnc(N3CCOCC3)nc2)cn1.Cl,-4.55
2,COc1ccc(-c2nc(CNCCn3cccn3)cs2)cc1,106.9
3,CC1c2ncc(Cn3cccn3)n2CCN1Cc1cccnc1.O=C(O)C(F)(F)F.O=C(O)C(F)(F)F (centres undefined),-18.15
4,CCc1nnc2n1CCN(Cc1ncc(-c3ccc(F)cc3)o1)C2,-9.541
5,Cc1cnn(CC2CCCN2Cc2nc3ccccc3c(=O)[nH]2)c1 (centres undefined),89.62
6,COc1cc(C(=O)NCc2ccc3c(c2)CCCN3C)cc(OC)c1Br,-0.1722
7,COc1ccc2[nH]c(CNc3cc(C4CCNCC4)nc(C)n3)cc2c1,101.5
8,COCCN1CCC2(CCCN(c3ncccn3)C2)C1.O=C(O)C(F)(F)F (centres undefined),-80.98
9,CCC[C@]12CN3C[C@](CCC)(CN(C1)C3c1[nH]c(=O)[nH]c(=O)c1C)C2=O (some centres undefined),-14.28
10,O=C(c1ccc(-c2cccc3c2CCNC3)o1)N1CCOCC1,23.74
11,Cc1ccc(CN2CC[C@H]3NC(=O)CC[C@@H]32)o1.O=C(O)C(F)(F)F,-7.125
12,O=C(NC[C@H]1OC[C@@H]2CCN(Cc3ccco3)C[C@@H]21)c1ccnnc1.O=C(O)C(F)(F)F,-10.06
13,CN1CCC(CNC(=O)c2cccc(C(F)(F)F)c2)c2ccccc21 (centres undefined),80.18
14,CC(C)c1cc(NCC(C)N2CCCC2)n2nccc2n1 (centres undefined),19.07
15,Cc1c(C2CCCN(C(=O)c3ccncc3)C2)n2c(nc1=O)CCC2.Cl (centres undefined),-13.79
16,CCN(CC)c1nc(Nc2cccc(C(=O)O)c2)nc2ccccc12,-2.465
17,Cc1ccc(-c2nc(CNCCn3cccn3)cs2)o1,26.99
18,O=C(O)C(F)(F)F.O=C(O)C(F)(F)F.O=C(O)C(F)(F)F.c1ccc(N2CC3(CCN(Cc4cccnc4)C3)C2)nc1,-1.371
19,COc1cc(C2CC(=O)c3c(O)cc(O)cc3O2)ccc1O (centres undefined),5.655
20,CC(C)c1nc(-c2ccnc(N3CCNCC3)n2)no1.Cl.Cl,-7.834
21,COc1ccc(CN2C[C@H]3CN(c4ccsc4)C(=O)[C@H]3C2)cc1.O=C(O)C(F)(F)F,16.76
22,O=C(O)C(F)(F)F.O=C(O)C(F)(F)F.c1cnc(N2C[C@H]3CN(CC4CCOC4)C[C@H]3C2)nc1 (some centres undefined),-39.47
23,CN(C)C(=O)CCCNc1ncc2c(n1)CCN2c1ccccc1,14.48
24,Cc1cc(NCCO)nc(-c2ccccc2O)n1,5.939
25,CC(=O)N1C[C@@H]2CC[C@H](C1)N(S(=O)(=O)c1cc(F)ccc1C)C2,-2.155

row,SMILES,Percent Effect [%]
1,CN1CCC(c2nnc3ccc(C(=O)NC4CCCC4)cn23)C1.O=C(O)C(F)(F)F (centres undefined),-23.72
2,Cc1[nH]c2ccc(C#N)cc2c1CCNc1ncnc2c1CCNCC2,7.503
3,Cl.Cn1nc(C2CCCN(Cc3ccc(F)c(F)c3)C2)c2nccnc21 (centres undefined),-15.39
4,Cn1cc(CN2Cc3c(cnn3C)C(COCC3CC3)C2)cn1.O=C(O)C(F)(F)F.O=C(O)C(F)(F)F (centres undefined),-38.19
5,CN(Cc1nc(N)nc(N(C)C)n1)Cc1cccc2ccccc12,-5.133
6,Cc1c(C2N3C[C@]4(C(C)C)CN2C[C@](C(C)C)(C3)C4=O)[nH]c(=O)[nH]c1=O (some centres undefined),1.038
7,CC(C)Cn1ccnc1CNC(=O)NC(C)c1nccs1 (centres undefined),55.14
8,CCN1CCN(C)C(=O)C12CCN(Cc1csc(C)n1)CC2.O=C(O)C(F)(F)F,25.71
9,Cc1ccc(C(=O)N2CCC3(CC2)COC(COc2cccnc2)C3)o1.O=C(O)C(F)(F)F (centres undefined),-31.88
10,CSCC[C@@H](CO)Nc1nc(-c2ccccn2)nc2c1c(C)nn2C,63.32
11,Cc1cnc(CN2CCCCC2c2nc(-c3ccccc3)no2)cn1 (centres undefined),5.875
12,O=C(NC1CCS(=O)(=O)C1)c1cn(C2CC2)c(=O)c2ccccc12 (centres undefined),62.62
13,COc1ccc(CNC(C)c2cccc(Br)c2)c(OC)c1OC.Cl (centres undefined),-10.84
14,O=C(c1cnc(-c2noc3cc(N4CCCC4)ccc23)s1)N1CCCC1,-6.808
15,Cc1ccc(N2CCO[C@H]3CN(Cc4ccoc4)C[C@H]32)nn1.O=C(O)C(F)(F)F.O=C(O)C(F)(F)F,-23.95
16,CC[C@H]1CN2CC[C@H]1C[C@@H]2CNC(=O)Nc1ccccc1,-5.923
17,O=C(O)C(F)(F)F.O=C(O)C(F)(F)F.O=C(c1cccnc1)N1Cc2nccn2CC(COc2cccnc2)C1 (centres undefined),-22.14
18,COCCN1CCC(c2nc3ccc(-c4ccccc4)cn3n2)CC1.O=C(O)C(F)(F)F,-23.12
19,CC(=O)N1C[C@@H]2CC[C@H](C1)N(S(=O)(=O)c1ccccc1Cl)C2,-21.33
20,CC(=O)NCC(=O)N1Cc2nccn2CC(COc2cccnc2)C1.O=C(O)C(F)(F)F (centres undefined),-35.06
21,CCn1nc(C)c2nc(C(C)C)nc(NCCc3ccc(O)cc3)c21,-11.29
22,COc1ccccc1C(=O)N1CC(=O)N(Cc2ccco2)CC(O)C1 (centres undefined),54.55
23,CSc1ccc(CN(CCO)Cc2nccn2C)cc1,-17.8
24,O=C(CC1CC1)N1CCC2(CCCN(CCOc3ccccc3)C2)C1.O=C(O)C(F)(F)F (centres undefined),-8.964
25,Cc1nc(C)n(CC2CCCN(CC(=O)Nc3nnc(C)s3)C2)n1 (centres undefined),-28.96

row,SMILES,Percent Effect [%]
1,Clc1ccc(C2(CNC3=NCCN3)CCCCC2)cc1.I,77.48
2,CCN(CC)c1ccc2ccc(C(=O)O)cn12,4.754
3,CN(C)C[C@@H]1CN(C2CCN(c3ccc(Cl)cc3)CC2)C[C@@H]1CO,39.93
4,CC(C)CC(=O)Nc1ccc2c(c1)ncn2CC(=O)NCCN(C)C,65.51
5,CCOCCCNc1ncc(-c2cccc(F)c2)c(-c2nccn2C)n1,8.299
6,CCc1cnc(CN(C)C2CCN(CCc3ccccn3)C2)o1 (centres undefined),105.9
7,Cc1noc([C@]23COC[C@H]2CN(C(=O)CN(C)C)C3)n1.O=C(O)C(F)(F)F,15.78
8,CN(CC(=O)N(C)C1CCCCC1)Cc1nc2c(cnn2C)c(=O)[nH]1,-5.559
9,COCC(=O)N(C)Cc1nc(N2CCCC2)ncc1-c1ccncc1.Cl,-16.19
10,COc1ccc(-c2cnc(N)nc2C2CCCNC2)cc1.Cl (centres undefined),9.716
11,Cc1cc(NCc2ccc(O)cc2)n2nc(C)cc2n1,21.53
12,COc1ccc(CNC(C)Cn2cccn2)cc1OC (centres undefined),-13.02
13,CN(C)CCn1c2c(ccc1=O)CC(NCc1cnn(C)c1)CC2.O=C(O)C(F)(F)F.O=C(O)C(F)(F)F (centres undefined),21.9
14,CN1CCCC1c1cncc(C(=O)NCCN2CCCCC2)n1 (centres undefined),-9.497
15,CNc1cc(CCNS(=O)(=O)c2ccccc2)nc(-c2ccccn2)n1,99.14
16,Cc1cc(NCc2nnc3n2CCC3)n2nc(C)c(C)c2n1,-14.51
17,O=C(CN1CCCCCC1)NCc1cccnc1Oc1ccccc1,2.86
18,CN(Cc1noc(C2CC2)n1)C1CCN(CCc2cccs2)C1 (centres undefined),12.6
19,Cc1ccc(CCN2CCC(N(C)Cc3noc(C4CC4)n3)C2)cc1 (centres undefined),83.22
20,CC(C)CN1CCC2(C=C(C(=O)NC3CC3)c3ccccc32)CC1.O=C(O)C(F)(F)F,-0.1524
21,O=C(NC1CCCN(c2ccc(OC(F)F)cc2)C1)c1cnccn1 (centres undefined),27.97
22,Cc1ccc([C@]2(O)CC[C@H]3CN(Cc4cccc(Cl)c4Cl)C[C@H]32)nc1.O=C(O)CC(O)(CC(=O)O)C(=O)O,90.52
23,CCCc1cc(=O)n(CC(=O)NCCOC)c(-n2nc(C)cc2C)n1,103.9
24,CC(O)CN1CCC(CNCc2c[nH]nc2C(C)(C)C)CC1 (centres undefined),0.7064
